Experiment [1] deals with Lysosomal acid glucosylceramidase (Homo sapiens) (UniProt P04062). In words: Glucocerebrosidase-p2 (AID 348; in the data active = potency below about 10 µM; note: potency is the fitted concentration of half-maximal effect). The settings on record: purified GBA, blue fluorogenic substrate, 40 min. The method, boiled down:
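Normal human glucocerebrosidase (0.2 nM) with blue fluorogenic substrate (80 uM final) in citrate/phosphate pH 5.9 with 10mM sodium taurocholate, 0.01% tween-20; 40 min RT, NaOH/glycine stop; fluorescence Ex 365/Em 440; AC50 from a titration from 0.6 nM upwards.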

Experiment [2] can be described thus: AP1 Signaling Pathway (AID 357).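 Note: ME-180 reporter cells stimulated with EGF at its EC50 level; % is set by controls: 0 for no effect and ±100 for the full control effect.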 The settings on record: ME-180 AP-1-bla reporter, EGF-induced, beta-lactamase ratio, 5 h; at 7.69 µM (top of the series) unless noted. The method, boiled down:
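First, ME-180 AP-1-bla cells were cultured overnight at 37 °C in low-serum Opti-MEM. Next, titrated compounds with EC50 EGF were incubated 5 hours. Finally, CCF4 was added for 2.5 hours and the 460/530 nm ratio recorded.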

Experiment [3] deals with Cytochrome P450 1A2 (Homo sapiens) (UniProt P05177). In words: p450-cyp1a2 (AID 410; calls by dose curve; note: potency is the fitted concentration of half-maximal effect;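 for activity change, negative = inhibition: -100% = full effect of reference inhibitor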). The settings on record: recombinant CYP1A2, luciferin-ME demethylation, luminescence; series mostly up to 11.4 µM. The method, boiled down:
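20nM CYP1A2, 100uM Luciferin-ME (=Km), 100mM KPO4; cpd 10 min RT; +NADPH regen, 60 min RT; stop/detect 20 min; luminescence. Normalized to furafylline 57 uM = full inhibition.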

The nature of experiment [4]: NFAT Signaling Pathway (AID 444).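 Note: carbachol stimulus at about its EC50 of 1 µM final; % is set by controls: 0 for no effect and ±100 for the full control effect.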 The settings on record: Jurkat NFAT-bla M1, carbachol, beta-lactamase ratio, 5 h; at 7.69 µM (top of the series) unless noted. The method, boiled down: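 Jurkat cells with NFAT-driven β-lactamase reporter and co-expressed M1 receptor, stimulated with carbachol (final 1 uM, ~EC50), compound titration, 5 h at 37 °C. CCF4 loaded 1 h at RT; 460/530 nm ratio gave %activity and AC50.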

The nature of experiment [5]: Stat Signaling Pathway (AID 446).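 Note: ME-180 cervical cancer cells given 40 pM IL-6 alongside compound; SIE-controlled beta-lactamase reporter measured as 460/530 nm FRET emission ratio; % is set by controls: 0 for no effect and ±100 for the full control effect.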 The settings on record: ME-180 (cervical carcinoma) SIE beta-lactamase reporter, IL-6 stimulated, 5 h; at 7.69 µM (top of the series) unless noted. In outline: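 Compound effects on IL-6-induced STAT reporter activity were measured in ME-180 cells. After overnight culture, cells were co-treated with 40 pM IL-6 for 5 hrs before beta-lactamase substrate loading at room temperature.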

In experiment [6] the target is Glucocorticoid receptor (Homo sapiens) (UniProt P04150). Briefly: GR-GFP Redistribution (AID 450;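 active = compounds whose dose series gives a full or clear partial fitted curve of increased nuclear translocation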; note: potency is the fitted concentration of half-maximal effect). The settings on record: U2OS GR-GFP nuclear translocation, laser cytometry, 2 h.
Sequence of Glucocorticoid receptor (Homo sapiens) (P04150 whole entry, looked up, the tested form may be a part): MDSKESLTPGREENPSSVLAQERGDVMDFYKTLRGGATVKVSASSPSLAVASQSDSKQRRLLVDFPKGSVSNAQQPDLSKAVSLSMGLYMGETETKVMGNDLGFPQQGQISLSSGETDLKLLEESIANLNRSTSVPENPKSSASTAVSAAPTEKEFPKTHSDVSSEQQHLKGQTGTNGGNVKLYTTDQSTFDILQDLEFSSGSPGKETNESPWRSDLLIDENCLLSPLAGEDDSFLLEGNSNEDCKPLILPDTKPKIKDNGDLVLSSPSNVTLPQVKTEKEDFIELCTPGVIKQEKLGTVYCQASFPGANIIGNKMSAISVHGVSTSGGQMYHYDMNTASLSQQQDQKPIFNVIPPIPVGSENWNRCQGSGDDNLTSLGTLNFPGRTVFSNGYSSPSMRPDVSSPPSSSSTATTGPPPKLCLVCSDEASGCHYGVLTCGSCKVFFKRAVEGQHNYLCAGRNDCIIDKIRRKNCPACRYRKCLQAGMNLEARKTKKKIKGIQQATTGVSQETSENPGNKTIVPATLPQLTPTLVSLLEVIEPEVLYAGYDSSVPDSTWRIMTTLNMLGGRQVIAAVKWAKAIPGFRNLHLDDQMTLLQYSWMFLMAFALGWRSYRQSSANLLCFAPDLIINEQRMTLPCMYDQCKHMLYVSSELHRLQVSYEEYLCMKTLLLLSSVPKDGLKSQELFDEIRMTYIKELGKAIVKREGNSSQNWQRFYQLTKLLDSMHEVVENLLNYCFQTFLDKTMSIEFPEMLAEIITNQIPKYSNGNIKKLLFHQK
Experiment [7] shares this target. In words: GR-EFC Redistribution (AID 451; calls by dose curve; note: potency is the fitted concentration of half-maximal effect). The settings on record: CHO-K1 GR-EFC translocation, beta-gal luminescence, 2 h. The method, boiled down: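 CHO-K1 cells expressing nuclear EA and GR-ED fragments of b-gal; compounds titrated up to 46 uM final, 2 h at 37 C. GR nuclear translocation read as complemented b-gal luminescence after 1 h RT detection.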
Experiment [8] deals with Mitogen-activated protein kinase 10 (Mus musculus) (UniProt Q61831). In words: JNK3 AlphaScreen Assay (AID 530).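 Note: kinase came from lysate of stimulated human HepG2 cells; signal reports phosphorylation of biotinylated GST-cJun 1-79 at Ser73 with 10 µM ATP; % is set by controls: 0 for no effect and ±100 for the full control effect.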 The settings on record: JNK3 lysate, c-Jun phosphorylation; series mostly up to 11.4 µM. In outline:
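HepG2 lysate (IL-1b/TNFa pre-activated) + biotin-GST-cJun 1-79 + anti-pSer73 cJun; cpd titration, 15 min RT; ATP 10 uM start; Tris pH 7.6, MgCl2, DTT, vanadate; beads in EDTA buffer; AlphaScreen.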
For orientation: Bead proximity is the source of the signal in Alpha formats.

The target of experiment [9] is 3',5'-cyclic-AMP phosphodiesterase 4B (Homo sapiens) (UniProt Q07343). In words: qHTS Assay for Inhibitors of PDE-IV (AID 607; active = well fitted activation curve with a large enough effect in the main read-out, with a control signal flat, not every such curve was filed as active; note: % of control where 0% means no effect). The settings on record: HEK293 ACTOne CNG channel cells, membrane potential fluorescence; series mostly up to 22.9 µM. In outline:
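ACTOne HEK293 cells carry a modified cAMP-gated CNG channel and express endogenous PDE4; plated 1000 cells/well, compounds up to 22.9 uM final. Membrane-potential dye fluorescence (ex 535/em 590) was read; parental cells received 10 uM forskolin + 100 uM RO 20-1724.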
For orientation: Quantitative high-throughput screening tests each substance at several concentrations.

Unmarked numbers belong to inactive results. Records with an inconclusive call do not appear. Active and inactive are the calls of the source. Unless noted, calls come from the whole dose curve; as a rule, active = well fitted curve in either direction with a large enough effect (not every such curve was filed as active); inconclusive = small, poorly fitted or top-dose-only effect, or another doubt; inactive = flat fitted curve, though single readings scatter.

Sequence of Lysosomal acid glucosylceramidase (Homo sapiens) (P04062 whole entry, looked up): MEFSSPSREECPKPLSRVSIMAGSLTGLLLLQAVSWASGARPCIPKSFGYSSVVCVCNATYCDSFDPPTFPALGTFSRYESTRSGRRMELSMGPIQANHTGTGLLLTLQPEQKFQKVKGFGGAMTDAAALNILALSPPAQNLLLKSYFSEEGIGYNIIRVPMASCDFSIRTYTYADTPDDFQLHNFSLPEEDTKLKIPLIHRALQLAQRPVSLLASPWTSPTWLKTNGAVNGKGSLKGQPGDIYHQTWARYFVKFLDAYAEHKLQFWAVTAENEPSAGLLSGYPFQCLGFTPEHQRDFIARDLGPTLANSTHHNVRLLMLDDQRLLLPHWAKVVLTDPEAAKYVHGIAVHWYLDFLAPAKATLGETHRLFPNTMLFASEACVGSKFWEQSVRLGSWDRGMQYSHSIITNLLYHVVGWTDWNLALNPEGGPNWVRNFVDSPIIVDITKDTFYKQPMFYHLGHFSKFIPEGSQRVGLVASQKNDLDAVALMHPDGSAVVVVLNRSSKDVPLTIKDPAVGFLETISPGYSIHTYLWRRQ
Sequence of 3',5'-cyclic-AMP phosphodiesterase 4B (Homo sapiens) (Q07343 whole entry, looked up): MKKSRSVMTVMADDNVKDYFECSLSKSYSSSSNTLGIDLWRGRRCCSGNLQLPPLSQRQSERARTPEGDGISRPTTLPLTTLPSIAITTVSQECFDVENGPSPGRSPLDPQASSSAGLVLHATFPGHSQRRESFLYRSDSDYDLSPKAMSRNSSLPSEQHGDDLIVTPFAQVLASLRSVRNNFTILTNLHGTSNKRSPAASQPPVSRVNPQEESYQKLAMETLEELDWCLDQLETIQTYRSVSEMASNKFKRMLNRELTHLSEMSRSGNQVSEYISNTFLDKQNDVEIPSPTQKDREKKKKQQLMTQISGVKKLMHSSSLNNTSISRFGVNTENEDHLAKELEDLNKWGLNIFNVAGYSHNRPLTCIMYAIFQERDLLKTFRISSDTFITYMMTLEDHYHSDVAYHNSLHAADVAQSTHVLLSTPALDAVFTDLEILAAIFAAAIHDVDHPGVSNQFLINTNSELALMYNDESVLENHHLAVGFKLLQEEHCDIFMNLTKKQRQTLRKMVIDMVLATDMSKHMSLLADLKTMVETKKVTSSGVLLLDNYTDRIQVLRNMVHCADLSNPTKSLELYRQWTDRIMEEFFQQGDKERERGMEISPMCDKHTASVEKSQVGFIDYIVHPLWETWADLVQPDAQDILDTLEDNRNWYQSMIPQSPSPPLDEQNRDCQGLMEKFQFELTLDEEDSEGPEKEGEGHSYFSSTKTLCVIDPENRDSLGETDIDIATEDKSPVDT
Sequence of Cytochrome P450 1A2 (Homo sapiens) (P05177 whole entry, looked up): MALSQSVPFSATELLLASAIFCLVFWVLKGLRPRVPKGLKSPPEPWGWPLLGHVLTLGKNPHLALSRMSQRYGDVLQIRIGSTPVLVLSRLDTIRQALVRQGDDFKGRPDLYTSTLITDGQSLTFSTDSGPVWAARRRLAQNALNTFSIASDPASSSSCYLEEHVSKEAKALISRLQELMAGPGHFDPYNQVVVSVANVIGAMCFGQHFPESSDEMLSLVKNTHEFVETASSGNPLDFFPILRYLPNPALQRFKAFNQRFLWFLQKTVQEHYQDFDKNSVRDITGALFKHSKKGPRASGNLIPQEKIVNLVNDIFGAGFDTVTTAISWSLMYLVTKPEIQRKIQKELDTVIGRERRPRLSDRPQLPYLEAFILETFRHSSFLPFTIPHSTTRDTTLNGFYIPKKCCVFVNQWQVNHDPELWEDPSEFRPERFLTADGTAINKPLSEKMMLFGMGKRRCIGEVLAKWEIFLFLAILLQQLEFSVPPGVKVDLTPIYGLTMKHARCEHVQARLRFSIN

Turning to `Cc1ccc(S(=O)(=O)N=Nc2c(O)[nH]c3cc(O)c(C(=O)O)cc23)cc1`, the Potency in experiment [1] was over 11.4 µM; in experiment [6], over 46 µM; in experiment [7], over 9.22 µM. Moreover, the figures for the activity change, negative = inhibition in experiment [2], in experiment [3] and in experiment [4] were -1.74%, -15.8% [at 2.29 µM] and 7.79%, respectively. Moreover, in experiment [5], the activity, negative = inhibition is 0.979%. Besides, the Potency result in experiment [8] and in experiment [9] was “inactive” throughout.

As for `Cc1ccc(-[n+]2cc(=O)o[nH]2)cc1`, the Potency in [1] was over 11.4 µM; in [3], 3.98 µM (active); in experiment [6], over 46 µM; in experiment [7], over 9.22 µM. Further, the activity change, negative = inhibition in experiment [2] was 4.74%; in experiment [4], -24.7%. In addition, the activity, negative = inhibition in experiment [5] was 12.6%. Moreover, the Potency result in [8] and in experiment [9] was “inactive” in each case.

With `O=C(O)[C@H](Cc1ccc(O)c([N+](=O)[O-])c1)N1C(=O)c2ccccc2C1=O`, the Potency in experiment [1] is over 11.4 µM; in experiment [6], over 46 µM; in experiment [7], over 9.22 µM. Besides, the activity change, negative = inhibition was 0.441% in experiment [2], -17.9% [at 2.29 µM] in experiment [3] and 11.4% in [4]. The activity, negative = inhibition in experiment [5] was 2.16%. Further, the Potency entry in experiment [8] and in experiment [9] was “inactive” in each case.

In the case of `O=C1COC(c2ccccc2O)=NN1CCCN1CCCC1`, the Potency in [1] was over 11.4 µM; in experiment [6], over 46 µM; in experiment [7], over 9.22 µM. The activity change, negative = inhibition in [2] is 5.73%; in experiment [4] it was -11.6%. Also, the Potency result in [3], in experiment [8] and in experiment [9] was “inactive” each time. In experiment [5], the activity, negative = inhibition is 5.21%.

On to `Cc1c(C)c(C)c(CC2(C)CSC2)c(CC2(C)CSC2)c1C`, for which the Potency was over 11.4 µM in experiment [1], over 46 µM in [6] and over 9.22 µM in experiment [7]. The activity change, negative = inhibition in experiment [2] is 10.3%; in experiment [4], 0.756%. Besides, the Potency result in experiment [3], in experiment [8] and in experiment [9] was “inactive” in each case. Also, the activity, negative = inhibition in experiment [5] was 6.86%.

As for `CN(C)CN1C(=O)S/C(=C2/C(=O)N(CN(C)C)c3ccccc32)C1=O`, the Potency in [1] is over 11.4 µM; in experiment [3] it was 0.794 µM (active); in experiment [6], over 46 µM; in experiment [7], over 9.22 µM. The activity change, negative = inhibition is -4.12% in experiment [2] and 9.46% in experiment [4]. The activity, negative = inhibition in [5] was -0.139%. Further, the Potency entry in experiment [8] and in experiment [9] was “inactive” throughout.

With `O=C(O)c1nnsc1COCc1ccccc1`, the values for the Potency in [1], in [6] and in experiment [7] were over 11.4 µM, over 46 µM and over 9.22 µM, respectively. For the same compound, the figures for the activity change, negative = inhibition in experiment [2] and in experiment [4] were 6.35% and 6.97%, respectively. Besides, the Potency result in [3], in experiment [8] and in [9] was “inactive” in each case. Further, the activity, negative = inhibition in [5] is 12.4%.

In the case of `CCOC(=O)c1cnc(N(C)C)nc1SC(=N)N`, the Potency in experiment [1] was over 11.4 µM; in [6] it was over 46 µM; in experiment [7], over 9.22 µM. The activity change, negative = inhibition in [2] was -8.3%; in experiment [3], -22.6% [at 2.29 µM]; in experiment [4] it was 11.3%. The activity, negative = inhibition in [5] is -0.214%. Further, the Potency result in [8] and in experiment [9] was “inactive” throughout.

As for `O=C(O)Cc1cc(Cl)ccc1O`, the values for the Potency in experiment [1], in experiment [6] and in experiment [7] were over 11.4 µM, over 46 µM and over 9.22 µM, respectively. Also, the activity change, negative = inhibition in experiment [2] is -8.98%; in experiment [4], -0.2%. Further, the Potency entry in experiment [3], in [8] and in [9] was “inactive” each time. In addition, the activity, negative = inhibition in [5] is 20.2%.

As to `CCc1c(O)c2c(c(O)c1C(C)=O)C(=O)c1c(cc(O)c(C(=O)O)c1C(=O)O)C2=O`, the Potency in [1] is over 11.4 µM; in experiment [6] it was over 46 µM; in experiment [7], over 9.22 µM. The activity change, negative = inhibition in [2] is -2.41%; in experiment [4] it was 15.1%. Also, the Potency entry in experiment [3], in [8] and in experiment [9] was “inactive” throughout. The activity, negative = inhibition in experiment [5] is 5.45%.

Turning to `O=C(O)C/C(=C\c1ccccc1)C(=O)O`, the results for the Potency in experiment [1], in [6] and in [7] were over 11.4 µM, over 46 µM and over 9.22 µM, respectively. The results for the activity change, negative = inhibition in experiment [2] and in [4] were 7.15% and -2.46%, respectively. For the same compound, the Potency entry in experiment [3], in [8] and in experiment [9] was “inactive” throughout. For the same compound, the activity, negative = inhibition in experiment [5] was 10.5%.

For the compound `C/C(=N/Nc1nc(C)cc(=O)[nH]1)C(=O)O`, the Potency in experiment [1] is over 11.4 µM; in experiment [6], over 46 µM; in [7], over 9.22 µM. For the same compound, the activity change, negative = inhibition in experiment [2] was 1.69%; in experiment [4], 1.78%. Further, the Potency result in experiment [3], in experiment [8] and in experiment [9] was “inactive” each time. For the same compound, the activity, negative = inhibition in experiment [5] is -0.204%.

Consider `O=C1[C@@H]2[C@@H]3C=C[C@H]([C@@H]2C(=O)N1CN1CCSCC1)[C@@H]1[C@@H]2C(=O)N(CN4CCSCC4)C(=O)[C@@H]2[C@H]31`, for which the Potency in [1] was over 11.4 µM; in experiment [6], over 46 µM; in experiment [7], over 9.22 µM. Also, the activity change, negative = inhibition in experiment [2] is 11.7%; in [4], 5.4%. Further, the Potency result in experiment [3], in experiment [8] and in experiment [9] was “inactive” in each case. For the same compound, the activity, negative = inhibition in experiment [5] is -1.73%.

With `O=S(=O)(c1ccc(Br)cc1)N1CCN(S(=O)(=O)c2ccc(Br)cc2)CC1`, the values for the Potency in [1], in experiment [6] and in experiment [7] were over 11.4 µM, over 46 µM and over 9.22 µM, respectively. In addition, the activity change, negative = inhibition in experiment [2] was 14.8%; in [4], -0.352%. The Potency result in [3], in experiment [8] and in experiment [9] was “inactive” in each case. In experiment [5], the activity, negative = inhibition is 5.43%.

`N#C/C(=C\N1CCNC1=S)C(=O)c1ccc2ccccc2c1`: the Potency in experiment [1] was over 11.4 µM; in experiment [3], 1.58 µM (active); in experiment [6], over 46 µM; in [7], over 9.22 µM. Moreover, the activity change, negative = inhibition in experiment [2] was -19.2%; in [4], 5.58%. The activity, negative = inhibition in [5] was -8.82%. Further, the Potency result in [8] and in experiment [9] was “inactive” in each case.

For `C#CCOCCCC(=O)O`, the results for the Potency in experiment [1], in experiment [6] and in [7] were over 11.4 µM, over 46 µM and over 9.22 µM, respectively. Moreover, the activity change, negative = inhibition was -3.26% in [2] and 0.738% in experiment [4]. For the same compound, the Potency entry in experiment [3], in experiment [8] and in experiment [9] was “inactive” in each case. Further, in [5], the activity, negative = inhibition was 4.1%.
